From PubChem BioAssay (NCI) come the findings set out here.

Several values for one entry are separate records, joined by “and”; a condition that tells them apart may be missing. Equal values may be shown once. About 83,000 compounds went through this panel and 20% of them were active in at least one assay; those are over-represented in the sample as a whole.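 Compound tested at a single concentration for 48 hours in 96-well plates; a percent growth value below 10 was scored as active.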 Activity calls are given as the source filed them.

The experiment concerns HL-60(TB) leukemia. Put plainly: NCI-60 one-dose screen, 48 h (100 = growth as untreated, 0 = no growth, -100 = all killed). Particulars: 10 µM unless noted.
With `O=C(/C=C/c1cccc2ccccc12)Nc1ncc(Cc2ccccc2)s1`, the growth is -11% (active).

With `Cc1ccc(N=C2CSc3nnc(-c4csc5c4CCCC5)n3N2)cc1`, the growth is -25.4% (active).

Consider `COc1ccc2nc3cc(Cl)ccc3c(NCCCNC(C)=O)c2c1`, for which the growth is 57.7% (inactive).

For `CC(C)CC1NC(=O)C(CC(C)C)N(CO)C1=O` (stereo not given), the growth is 106% (inactive).

Take `COC(=O)Nc1nc2ccc(C(=O)c3ccccc3)cc2[nH]1`: the growth is 7.13% (active) and -59.3% (active) and -3.38% (active).

As to `CCCCCCOc1ccc(/C=N/Nc2cc(C)nc3ccc(Br)cc23)cc1`, the growth is -13.7% (active).

For the compound `CCOC(=O)c1cc(C(=O)c2ccc(OC)c(OC)c2)n2ccncc12`, the growth is 92% (inactive).

Take `COc1cc(NS(C)(=O)=O)ccc1Nc1c2ccccc2nc2c(C)cccc12`: the growth is -29.5% (active) and -20.2% (active).

For `Cc1cc2c(F)c(Oc3ncnc(Nc4ccc(N5C[C@@H](C)N[C@@H](C)C5)cc4)c3C#N)cc(F)c2[nH]1`, the growth was -54.6% (active).

Take `Cc1ccc(=O)[nH]n1`: the growth was 99.9% (inactive) and 102% (inactive).

With `Cc1cccc2c(=O)c3c(sc12)c(NCCCN)nc1ccccc13`, the growth was -34.9% (active).

As to `COc1ccc(/C(C)=N/NC(=O)c2ccc(S(C)(=O)=O)cc2)cc1OC`, the growth was 50.9% (inactive).

Take `CNC(=O)c1c(NC(=O)c2ccc(C(F)(F)F)cc2)sc2c1CCC(=O)C2`: the growth was -16.5% (active).

Turning to `O=S(=O)(NCCNc1cc(-c2cn(-c3ccccc3)nc2-c2cccc(O)c2)ccn1)c1ccc(Cl)cc1`, the growth is 15.3% (inactive).

Take `COc1cc(-c2cc(-c3cccs3)c(C#N)c(N3CCOCC3)n2)cc(OC)c1OC`: the growth is 58.9% (inactive).

As to `FC(F)(F)c1cccc(Nc2nc3ccccc3nc2Nc2cccc(C(F)(F)F)c2)c1`, the growth was -48.9% (active).

On to `Cn1cccc1/C=C1/SC(=S)N(CCc2ccc(O)cc2)C1=O`, for which the growth is 1.22% (active).

Consider `CCCCN(CCCC)CC(O)CN(CC)CC` (stereo not given), for which the growth was 108% (inactive).

Take `Cc1cccc(C)c1NC(=O)CN(CC(C)C)CC(O)COc1ccccc1` (stereo not given): the growth is 98% (inactive).

As to `CCc1[nH]nc(-c2ccc(OC)cc2)c1-c1ccccc1OCCN(CC)CC`, the growth is 92.8% (inactive).

Consider `Nc1c(C(=O)O)[nH]c(=O)[nH]c1=O`, for which the growth is 81.3% (inactive).

For the compound `O=C(O)C1CSC(c2ccccc2)N1` (stereo not given), the growth was 128% (inactive).

As to `O=C(/C(=C/c1ccc([N+](=O)[O-])cc1)SCc1ccc(Cl)cc1)c1ccc(F)cc1`, the growth is 59.5% (inactive).

For `O=c1scc(-c2ccc(C(F)(F)F)cc2)s1`, the growth was 92.7% (inactive).

For the compound `CS(=O)(=O)c1ccc(-c2nc3cc(Cl)ccc3n2CC(=O)NO)cc1`, the growth is 91.9% (inactive).

For `CCCCCN1C=C/C(=C\C(=O)N(C)c2ccc(Br)cc2)c2ccccc21`, the growth is 98.2% (inactive).

Take `COc1cc2cc(Oc3ccc(NC(=O)Nc4cc(C(F)(F)F)cc(C(F)(F)F)c4)cc3)c(C)nc2cc1OCCN1CCOCC1`: the growth was 1.68% (active).

`COc1ccc2c(=O)cc(-c3ccccc3)[nH]c2c1`: the growth is 11.5% (inactive) and -29.9% (active).

In the case of `CN1CCN(C(=O)OCc2ccc3c(Cl)cc(Cl)c(O)c3n2)CC1`, the growth is -18.9% (active).

For the compound `CC(CCC#N)(CCC#N)C(=O)c1ccccc1`, the growth was 88.7% (inactive).

As to `Nc1ccc(N2CCOCC2)cc1`, the growth was 81.8% (inactive).

Take `CCCCN(CCCC)c1ccc(C(=O)O)cc1`: the growth is 104% (inactive).

`COc1cc2nc(-c3ccc(C(F)(F)F)cc3)cc(OCCN3CCC(O)CC3)c2cc1OC`: the growth is 68.6% (inactive).

Take `CCSc1nnc(NC(=O)COc2ccc(Cl)cc2C)s1`: the growth was 108% (inactive).

Consider `CCOC(=O)c1c(C)oc(C)c(C(=O)OCC)c1=O`, for which the growth was 247% (inactive) and 61.2% (inactive).

For the compound `Cc1ccc(N2C(=O)c3cccc4c(N)c(S(=O)(=O)O)cc(c34)C2=O)cc1`, the growth was 88.8% (inactive).

As for `CC(=O)Oc1ccc(C2(c3ccc(OC(C)=O)cc3)C(=O)Nc3ccccc32)cc1`, the growth was 75.5% (inactive) and 119% (inactive).

As to `CCN(CC)CCn1c(=N)n(CC(O)c2ccc(Cl)c(Cl)c2)c2ccccc21` (stereo not given), the growth was 71% (inactive).

`COc1ccc(/C=N\NC(=O)CN2CCN(c3cc4c(cc3F)c(=O)c(C(=O)N/N=C/c3ccc(OC)c(OC)c3)cn4C3CC3)CC2)cc1OC`: the growth is 1.29% (active).

In the case of `CCCCCCCCCCCCSC(=NC)NC`, the growth is -37.6% (active) and 38.4% (inactive).
